Data taken from PubChem BioAssay (NCI).
Compounds without any hit were thinned out: in the full panel of roughly 83,000, 20% have a hit.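 Step 1: grow cells in 96-well plates. Step 2: add test compound at a single concentration. Step 3: incubate 48 h. Step 4: record percent growth.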 Calls of active or inactive are those of the source. The calls were made as follows: active = growth percent below 10; inactive = the rest.

Key:
Assay in all cases: NCI-60 one-dose screen, 48 h (100 = growth as untreated, 0 = no growth, -100 = all killed)
Conditions in all cases: 10 µM unless noted
T-47D breast = system: T-47D breast
BT-549 breast = system: BT-549 breast
MDA-MB-435 melanoma = system: MDA-MB-435 melanoma
SW-620 colon = system: SW-620 colon
MCF7 breast = system: MCF7 breast
HCT-116 colon = system: HCT-116 colon
HCC-2998 colon = system: HCC-2998 colon
KM12 colon = system: KM12 colon

Measured: growth

C[C@H]1[C@H]2C3=CC[C@@H]4[C@@]5(C)C/C(=C/c6ccco6)C(=O)C(C)(C)[C@@H]5CC[C@@]4(C)[C@]3(C)CC[C@@]2(C(=O)N2CCOCC2)CC[C@@H]1C
inactive: T-47D breast 32% | BT-549 breast 75.8% | MDA-MB-435 melanoma 97.1% | SW-620 colon 25.3% | MCF7 breast 39.4% | HCT-116 colon 26.9% | HCC-2998 colon 90.5% | KM12 colon 54.2%

Cn1cnc2c1c(=O)n(CCC(=O)Nc1ccc(F)cc1)c(=O)n2C
inactive: T-47D breast 89.7% | BT-549 breast 91.1% | MDA-MB-435 melanoma 108% | SW-620 colon 107% | MCF7 breast 101% | HCT-116 colon 86.5% | HCC-2998 colon 108% | KM12 colon 102%

Cn1c(=O)c2c(nc(N3CCCC3)n2C)n(C)c1=O
inactive: T-47D breast 90.5% | BT-549 breast 97% | MDA-MB-435 melanoma 107% | SW-620 colon 106% | MCF7 breast 99.1% | HCT-116 colon 93.3% | HCC-2998 colon 108% | KM12 colon 101%

Cc1ccc2[nH]cc(-c3nc(-c4cn(C)c5ncccc45)cs3)c2c1
inactive: T-47D breast 41.5% | BT-549 breast 82.9% | MDA-MB-435 melanoma 79.3% | SW-620 colon 109% | MCF7 breast 55.1% | HCT-116 colon 74.9% | HCC-2998 colon 88.8% | KM12 colon 77.9%

CCCCC[C@H]1C/C=C2/C(=O)C(Cl)=C[C@@H]2C/C=C\CCCC(=O)O[C@@H](CCCCC)C/C=C2/C(=O)C(Cl)=C[C@@H]2C/C=C\CCCC(=O)O1
active: T-47D breast -20.3% | BT-549 breast -52.7% | MDA-MB-435 melanoma -16.1% | SW-620 colon -41.6% | MCF7 breast -42.1% | HCT-116 colon -98.7% | HCC-2998 colon -88.6% | KM12 colon -73%

COc1ccc2c(c1)C/C(=C\c1cc(-c3cc(OC)c(OC)c(OC)c3)n[nH]1)C2=O
inactive: T-47D breast 73.4% | BT-549 breast 85.2% | MDA-MB-435 melanoma 91.5% | SW-620 colon 91.1% | MCF7 breast 56.3% | HCT-116 colon 81.9% | HCC-2998 colon 102% | KM12 colon 85%

CC1(C)C=CC[C@]2(C)[C@H]3CC[C@@H]4[C@H]5[C@H](C(=O)/C=C/c6cccnc6)CC[C@]5(CO)CC[C@@]4(C)[C@]3(C)CC[C@@H]12
active: T-47D breast -74.5% | BT-549 breast -81% | MDA-MB-435 melanoma -57.1% | SW-620 colon -59% | MCF7 breast -21.8% | HCT-116 colon -88.6% | HCC-2998 colon -66.8% | KM12 colon -80.7%

O=S(=O)(NCCNc1cc(-c2cn(-c3ccccc3)nc2-c2cccc(O)c2)ccn1)c1ccccc1
inactive: T-47D breast 26.4% | BT-549 breast 67.8% | MDA-MB-435 melanoma 14.7% | SW-620 colon 44.4% | MCF7 breast 37.2% | HCT-116 colon 49.5% | HCC-2998 colon 25.4% | KM12 colon 36.7%

N=C(N)c1ccc(-c2ccc(-c3cc(F)cc(F)c3)o2)nc1
inactive: T-47D breast 86.3% | BT-549 breast 97.4% | MDA-MB-435 melanoma 90.9% | SW-620 colon 54.2% | MCF7 breast 66.9% | HCT-116 colon 64.2% | HCC-2998 colon 96.5% | KM12 colon 91.5%

Cc1cc2nc3c4cc(O)ccc4n(CCN(C)C)c3nc2cc1C
active: T-47D breast 4.84% | MDA-MB-435 melanoma 3.8% | SW-620 colon 3.53% | MCF7 breast -10.1% | HCT-116 colon -0.74% | HCC-2998 colon -22.5%
inactive: BT-549 breast 15.8% | KM12 colon 10.2%

COc1cc(-c2cc3cc(O)ccc3oc2=O)cc(OC)c1OC
inactive: T-47D breast 75.7% | BT-549 breast 106% | MDA-MB-435 melanoma 90.7% | SW-620 colon 108% | MCF7 breast 87.2% | HCT-116 colon 88.9% | HCC-2998 colon 116% | KM12 colon 93.2%

CC(=O)Cc1nsc(NC(=O)c2ccoc2COc2ccccc2)n1
inactive: T-47D breast 105% | BT-549 breast 94% | MDA-MB-435 melanoma 107% | SW-620 colon 105% | MCF7 breast 98.2% | HCT-116 colon 98% | HCC-2998 colon 103% | KM12 colon 100%

O=c1[nH]ncc(Br)c1Br
active: SW-620 colon -80.3%
inactive: T-47D breast 46.3% | BT-549 breast 83.2% | MDA-MB-435 melanoma 64.3% | MCF7 breast 23% | HCT-116 colon 15.2% | HCC-2998 colon 54% | KM12 colon 45.8%

C#CCN=C[C@]12CC[C@@H](C(=C)C)[C@@H]1[C@H]1CC[C@@H]3[C@@]4(C)CCC(=O)C(C)(C)[C@@H]4CC[C@@]3(C)[C@]1(C)CC2
inactive: T-47D breast 37% | BT-549 breast 48.3% | MDA-MB-435 melanoma 72.4% | SW-620 colon 65.3% | MCF7 breast 42.5% | HCT-116 colon 26.8% | HCC-2998 colon 78.1% | KM12 colon 61%

O=C(O)/C(=C/c1ccc(O)cc1)c1ccccc1
inactive: T-47D breast 94.6% | BT-549 breast 95.5% | MDA-MB-435 melanoma 109% | SW-620 colon 105% | MCF7 breast 98% | HCT-116 colon 92.7% | HCC-2998 colon 95.8% | KM12 colon 107%

C=C(C)[C@@H]1CC[C@]2(C(=O)O)CC[C@]3(C)[C@H](CC[C@@H]4[C@@]5(C)C/C(=C/c6cccc(I)c6)C(=O)C(C)(C)[C@@H]5CC[C@]43C)[C@@H]12
inactive: BT-549 breast 35.3% | MDA-MB-435 melanoma 32.1% | SW-620 colon 17.9% | MCF7 breast 19.6% | HCC-2998 colon 28.8% | KM12 colon 15.1%
active: T-47D breast 4.75% | HCT-116 colon 5.1%

C=C(C)[C@@H]1CC[C@]2(/C=N/Nc3ccncc3)CC[C@]3(C)[C@H](CC[C@@H]4[C@@]5(C)CCCNC(C)(C)[C@@H]5CC[C@]43C)[C@@H]12
inactive: T-47D breast 64.5% | BT-549 breast 77.2% | MDA-MB-435 melanoma 86.7% | SW-620 colon 41.4% | MCF7 breast 63.2% | HCT-116 colon 43.8% | HCC-2998 colon 71.3% | KM12 colon 82.1%

CC[C@H](CC[C@@H](C)[C@H]1CC[C@H]2[C@@H]3/C(=C/c4cccnc4)C(=O)C4=CC(=O)CC[C@]4(C)[C@H]3CC[C@]12C)C(C)C
inactive: T-47D breast 47.7% | BT-549 breast 91.3% | MDA-MB-435 melanoma 99.7% | SW-620 colon 93.7% | MCF7 breast 51% | HCT-116 colon 61.9% | HCC-2998 colon 98.8% | KM12 colon 97.1%

CC(=O)c1c(C)[nH]c(-c2nc3ccc(N4CCN(C)CC4)cc3[nH]2)c1-c1ccc(N(C)C)cc1
inactive: T-47D breast 23.8% | BT-549 breast 51.6% | MDA-MB-435 melanoma 27.1% | SW-620 colon 56.8% | HCT-116 colon 23.2% | HCC-2998 colon 30.3% | KM12 colon 37.2%
active: MCF7 breast 8.22%

Cn1cc(-c2csc(-c3cn(CCN)c4ccc(F)cc34)n2)c2cccnc21
inactive: T-47D breast 19% | BT-549 breast 89.1% | MDA-MB-435 melanoma 53.5% | SW-620 colon 52.6% | MCF7 breast 36.2% | HCT-116 colon 77.1% | HCC-2998 colon 91.1% | KM12 colon 47.7%

N#CC1=C(N)Oc2ccc3ccccc3c2C1c1ccccc1Cl (stereo not given)
active: MDA-MB-435 melanoma -8.55%
inactive: T-47D breast 38% | BT-549 breast 31.7% | SW-620 colon 30.6% | MCF7 breast 18.1% | HCT-116 colon 18.3% | HCC-2998 colon 76% | KM12 colon 36%

Fc1ccc2[nH]cc(-c3nc(-c4c[nH]c5ncccc45)cs3)c2c1
inactive: T-47D breast 47.3% | BT-549 breast 20.6% | MDA-MB-435 melanoma 62.1% | SW-620 colon 47.2% | MCF7 breast 30.3% | HCT-116 colon 26.2% | HCC-2998 colon 84.4% | KM12 colon 38.9%

COc1ccc(NC(=O)c2ccoc2COc2ccccc2)cc1
inactive: T-47D breast 95.1% | BT-549 breast 92% | MDA-MB-435 melanoma 73.6% | SW-620 colon 97.9% | MCF7 breast 88.6% | HCT-116 colon 87.4% | HCC-2998 colon 93% | KM12 colon 93.9%

COc1cc2ncnc(Nc3ccc(OCc4cccc(F)c4)c(Cl)c3)c2cc1NC(=O)C1CCCC1
inactive: T-47D breast 24.9% | BT-549 breast 103% | MDA-MB-435 melanoma 89.4% | SW-620 colon 98.4% | MCF7 breast 84.4% | HCT-116 colon 83.4% | HCC-2998 colon 103% | KM12 colon 94.9%

CCCCC/C(=C\c1ccccc1)C1OC(C)C(C)O1 (stereo not given)
inactive: T-47D breast 94.4% | BT-549 breast 95.7% | MDA-MB-435 melanoma 105% | SW-620 colon 103% | MCF7 breast 102% | HCT-116 colon 81.7% | HCC-2998 colon 102% | KM12 colon 98.8%

O=C1C(=O)N(CCCCn2cc(-c3ccccc3)nn2)c2ccccc21
inactive: T-47D breast 93.4% | BT-549 breast 96.7% | MDA-MB-435 melanoma 108% | SW-620 colon 104% | MCF7 breast 94.9% | HCT-116 colon 101% | HCC-2998 colon 117% | KM12 colon 104%

c1ccc2[nH]c(-c3cc(-c4ccc5c(c4)OCO5)n[nH]3)nc2c1
inactive: T-47D breast 40% | BT-549 breast 34.5% | MDA-MB-435 melanoma 58% | SW-620 colon 61.3% | MCF7 breast 59.2% | HCT-116 colon 51.7% | HCC-2998 colon 81.2% | KM12 colon 28.2%

Cc1cc2nc3c4cc(Cl)ccc4n(CCN(C)C)c3nc2cc1C
active: MDA-MB-435 melanoma 1.97% | SW-620 colon -21.9% | MCF7 breast -37.9% | HCT-116 colon -12.7% | HCC-2998 colon -23.7%
inactive: T-47D breast 30.5% | BT-549 breast 53.6% | KM12 colon 19.1%

CCc1ccccc1NC(=O)c1sc2nc3c(cc2c1N)CCCC3
active: MDA-MB-435 melanoma 1.18%
inactive: T-47D breast 34.6% | BT-549 breast 48.4% | SW-620 colon 26.7% | MCF7 breast 19.8% | HCT-116 colon 18.7% | HCC-2998 colon 78.9% | KM12 colon 27.9%

COC(=O)C(N)CSC(c1ccccc1)(c1ccccc1)c1ccccc1 (stereo not given)
active: MDA-MB-435 melanoma -58.7%
inactive: T-47D breast 23.9% | BT-549 breast 54.6% | SW-620 colon 21.1% | MCF7 breast 13.1% | HCT-116 colon 15.7% | HCC-2998 colon 12.9% | KM12 colon 17.6%
